# Rows were chosen to be rich in hits. Some 12% of all compounds tested hit in one or more screens of this group.
# Pf growth 48h: Primary qHTS for delayed death inhibitors of the malarial parasite plastid, 48 hour incubation | P. falciparum luciferase growth in erythrocytes, 48 h | Potency, µM (doses to about 28.7 µM), for the others: at the highest dose activity change, negative = inhibition, hits mostly inhibitors | 310,000 compounds, 5.9% hits | AID 504832, 2011; further: on the % scale 0 is the no-effect control and ±100 the full control effect
#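 Here the parasites carry a stable luciferase gene and grow inside erythrocytes in Albumax-based RPMI medium with compound for one erythrocytic cycle. Activity is scored as loss of luminescent signal.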
# SARS PLpro yeast: qHTS of Yeast-based Assay for SARS-CoV PLP | S. cerevisiae expressing SARS-CoV PLpro, growth rescue | Potency, µM (doses to about 32.9 µM), for the others: top-dose activity, positive = growth rescue, hits mostly activators | 330,000 compounds, 0.19% hits | AID 485353, 2010; calls by dose curve; further: 0% is about no effect; nearly all actives have a fitted effect of over 55% in size
# Sm TGR inh: qHTS Assay for the Inhibitors of Schistosoma Mansoni Peroxiredoxins. purified TGR, DTNB reduction, TNB absorbance 405 nm. Schistosoma mansoni thioredoxin glutathione reductase (TGR), Q962Y6. Potency, µM (series often up to 114 µM), inactives show at the highest dose activity change, negative = inhibition, hits mostly inhibitors. 360,000 compounds, 3% hits; further: on the % scale 0 is the no-effect control and ±100 the full control effect; nearly all actives have a fitted effect of over 60% in size
#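 First, TGR (20 nM dispensed) and NADPH were mixed with compound. Second, a 15 min room-temperature incubation followed. Third, further NADPH and then DTNB were added to start the reaction. Finally, TNB absorbance was monitored kinetically.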
# Pf growth 96h: Primary qHTS for delayed death inhibitors of the malarial parasite plastid, 96 hour incubation; P. falciparum luciferase reporter growth, 96 h; Potency, µM (series often up to 28.7 µM), inactives show at the highest dose activity change, negative = inhibition, usual class: inhibitors; 320,000 compounds, 6.9% hits; further: on the % scale 0 is the no-effect control and ±100 the full control effect
#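 Parasite growth measured via integrated firefly luciferase reporter in P. falciparum. Infected erythrocytes at 2% hematocrit, 0.05% parasitemia final were treated 96 hours at 37 C under 5% CO2, and luminescence was read.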
# * hit, by the source's call; i = inactive; ? = inconclusive; nt = not tested or not shown. Unless noted, the call rests on the fitted dose curve; in most records, active means well fitted curve in the direction sought with a large enough effect; inconclusive means small, poorly fitted or top-dose-only effect, or another doubt; inactive means no such curve, though single readings can be large; an effect the other way counts as inactive or inconclusive. Potency means the concentration at half of the fitted maximal effect.
SMILES,Pf growth 48h,SARS PLpro yeast,Sm TGR inh,Pf growth 96h
COc1ccccc1CNc1nc2nc(C)c(Cl)c(C)n2n1,nt,nt,0%,nt
Cc1ccc(NCC(=O)Nc2cccc(F)c2)cc1S(=O)(=O)N1CCCCCC1,0.26µM*,-2%,-8%,0.21µM*
O=C(OCc1cccc(Cl)c1)c1cc([N+](=O)[O-])ccc1N1CCOCC1,?,-6%,4%,12µM*
CC(C)c1ccc(C(=O)Nc2cc(-c3ccccc3F)nn2-c2ccccc2)cc1,nt,nt,0%,nt
Cc1cccc(N2CCN(C(=O)c3cc(S(=O)(=O)N4CCC(C)CC4)cn3C)CC2)c1C,nt,nt,7%,nt
CCOc1ccccc1NC(=O)CSc1nnnn1-c1ccc(C(=O)OC)cc1,13%,-7%,-3%,4.1µM*
C=C(C)CSc1nc2sc3c(c2c(=O)n1-c1ccccc1)CCN(C)C3,1.5µM*,1%,-30%,0.83µM*
O=C(c1cccc(C(F)(F)F)c1)N1CCc2c([nH]c3ccccc23)C1C(F)(F)F (centres undefined),8.3µM*,-4%,1%,12µM*
CCc1ccccc1NC(=O)CN(C)C(=O)c1cccc(S(=O)(=O)N2CCCCCC2)c1,?,0%,-8%,?
Nn1c(SCc2ccccn2)nncc1=O,18%,0%,11%,12µM*
CCCCCC(O)(c1ccc(OC)cc1)C(CN1CCOCC1)c1ccccc1 (centres undefined),1.7µM*,-1%,9%,8%
COCCn1c(C)cc(C(=O)COc2ccc(N(C)S(=O)(=O)c3ccc(C)cc3)cc2)c1C,9.3µM*,4%,-11%,?
CN(C)CCNC(=O)c1onc(CSc2ccc(F)c(F)c2)c1C(=O)NCCN(C)C,8.3µM*,-3%,-2%,6.6µM*
COc1ccc(-c2nc(CSCC(=O)N3CCN(c4cccc(C)c4)C(C)C3)c(C)o2)cc1OC (centres undefined),?,6%,45µM*,?
O=C(Nc1ccc(N2CCN(C(=O)c3ccco3)CC2)cc1)c1ccc([N+](=O)[O-])cc1Cl,12µM*,6%,-1%,?
CC(NC(=S)Nc1ccc(Cl)cc1Cl)C(c1cccs1)N1CCCC1 (centres undefined),?,-1%,-1%,12µM*
COc1ccc(CN2CCN(C3CCC3)CC2CCO)cc1C (centres undefined),2%,8%,1%,0%
COc1ccc(-n2c(O)c(C(C)=NCc3ccco3)c(=O)[nH]c2=O)cc1,-3%,15%,-19%,?
CCc1ccc(/C=C/C(=O)C2C(=O)c3ccccc3C2=O)cc1,0.93µM*,-13%,-25%,0.93µM*
Cc1oc2c(C)c3oc(=O)c(CCC(=O)NCCCn4ccnc4)c(C)c3cc2c1C,13µM*,7%,-1%,?
CCC(C)Oc1cc(-c2ccnc(Nc3cccc(Cl)c3)n2)ccn1 (centres undefined),?,-4%,3%,?
CCOC(=O)[C@H]1[C@H]2COc3ccc(Br)cc3[C@@H]2N2C(=O)c3cc(Br)ccc3NC(=O)[C@@]12C,?,-10%,3%,8.3µM*
CN(Cc1ccccc1Cl)C(=O)C1CC(=O)N(c2ccc3c(c2)OCCO3)C1 (centres undefined),-13%,2%,-6%,4%
N#Cc1ccc(C23CC4(C2)[C@H](CN(P(=O)(c2ccccc2)c2ccccc2)[C@@H]4c2ccccc2)C3c2ccc(Cl)nc2)cc1 (some centres undefined),4.7µM*,2%,1%,4.1µM*
CCO[C@H]1OC(C(=O)NCc2nc3ccccc3[nH]2)=C[C@@H](C)[C@@H]1CCCO,49%,2%,6%,47%
SMILES,Pf growth 48h,SARS PLpro yeast,Sm TGR inh,Pf growth 96h
Cc1ccccc1NC(=O)Cc1nc(COC(=O)CCNS(=O)(=O)c2ccccc2)cs1,10µM*,1%,2%,?
O=C(Nc1ccc(F)cc1)N1CCN2C(=O)c3ccccc3C12c1ccccc1 (centres undefined),nt,1%,-6%,13µM*
c1ccc(-c2nc(SCc3nc4ccccc4[nH]3)c3oc4ccccc4c3n2)cc1,nt,3%,nt,nt
OCCCc1nc2n(n1)C(c1cccs1)C=C(c1ccccc1)N2 (centres undefined),nt,?,?,2%
O=C(CSc1nnc(CNC(=O)c2ccco2)o1)Nc1ccc(Cl)cc1,21%,-6%,-1%,10µM*
CC(C)c1ccccc1NC(=O)Cn1cnc2c1c(=O)n(C)c(=O)n2C,nt,nt,-2%,nt
O=C(Nc1ccc(F)cc1F)c1c(C(F)(F)F)ccnc1Oc1cccc(C(F)(F)F)c1,15µM*,0%,-11%,10µM*
COc1ccc2[nH]cc(CCNC(=O)COc3ccc4ccc(=O)oc4c3)c2c1,5%,-7%,-13%,13%
CCCCOC(=O)c1ccc(Nc2nc3ccc(C)cc3n3cnnc23)cc1,nt,nt,1%,nt
CCn1c(-c2ccccn2)nc2cc(S(=O)(=O)N(C)C)ccc21,46%,4%,3%,43%
CCCCn1c2ccc(F)cc2c2nnc(SCCN3CCOCC3)nc21,?,-1%,?,2.6µM*
O=C(C1CCCCC1)N(Cc1cccnc1)c1nc2c(F)cc(F)cc2s1,nt,nt,8%,nt
Cc1ccc(NC(=O)CN2C(=O)N/C(=C/c3ccc4c(c3)OCCO4)C2=O)cc1,24%,2%,-2%,13%
CCn1c(SCc2ccccc2)nnc1C1CCCCC1,?,18%,5%,9.3µM*
CC(C)c1ccc2oc(=O)cc(CN3CCN(c4ccc(F)cc4)CC3)c2c1,13µM*,?,0%,nt
COc1ccc(C2c3ccc4ccccc4c3Oc3ncn(CCN4CCOCC4)c(=N)c32)cc1OC (centres undefined),9.3µM*,1%,2%,13µM*
COc1ccc(-c2c(-c3cc(OC)cc(OC)c3)n(C)c3ccc(-c4ccc5c(c4)OCCO5)cc23)cc1,nt,6%,nt,nt
CC1CCN(c2nc3c(c(=O)n(C)c(=O)n3C)n2Cc2ccccc2)CC1,13µM*,-3%,9%,?
CCOc1ccccc1N1CCN(C(=O)CCNS(=O)(=O)c2ccccc2F)CC1,-9%,-1%,1%,-14%
COc1ccccc1NS(=O)(=O)c1cc(NC(=O)/C=C/c2cccs2)ccc1N1CCOCC1,12µM*,9%,-6%,?
CCC(Sc1nc2ncccc2o1)C(=O)Nc1ccc(OC)c(OC)c1 (centres undefined),nt,nt,-4%,nt
COc1ccc(CNC(=O)C2CCCN(c3nn4c(=O)cc(C)nc4s3)C2)cc1 (centres undefined),-14%,0%,30%,9.3µM*
